Compound activity (PubChem)
Only a selection was taken, and hits are over-represented in it overall.
Pf Dd2 inh – qHTS Primary assay for Inhibitors of Plasmodium falciparum Dd2 growth in vitro; P. falciparum Dd2 growth, SYBR Green, 72 h; Potency, µM (top dose mostly 28.9 µM), without a hit: top-dose activity, negative = inhibition, usual class: inhibitors; actives 4.3% (n = 120,000); AID 1347417, 2020; active means well fitted inhibition curve with a large enough effect;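 further: plate controls were DMSO vehicle for no effect and reference drug for full effect; nearly all actives have a fitted effect of over 65% in size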
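Infected erythrocytes (Dd2, 0.3% parasitemia, 2.5% hematocrit final) are added to compound in RPMI-1640/Albumax II medium, grown 72 h at 37C in low oxygen, then lysed with saponin/Triton-X containing SYBR Green and read by fluorescence.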
* hit, by the source's call; [ ] = dose if it differs, or a comment. Potency means the concentration at half of the fitted maximal effect.

For CCC(CC)c1cc([C@H]2CN3CC[C@H]2C[C@@H]3CNC2CCN(C)CC2)nc(-c2ccncc2)n1 the results were Pf Dd2 inh 1.4µM*.
For COCc1ncc2c(n1)CCCN(CC(=O)NCc1ccccc1OC)C2=O the results were Pf Dd2 inh inactive.
Screening O=C(Nc1ccccc1)c1ccc(-c2cccc3c2CCNC3)o1 returned Pf Dd2 inh 11µM*.
O=[S+]1([O-])NCC2(CCCN(Cc3ccc(F)cc3)C2)Oc2ncccc21 (stereo not drawn) was read as Pf Dd2 inh -27%.
`CCN1CC2(CCN(C(=O)C(C)(C)N)CC2)CC(c2ccccc2)C1=O` (stereo not drawn) gave Pf Dd2 inh -13%.
`Cc1ccc(S(=O)(=O)N2C[C@@H](F)C[C@H]2C(=O)N2CCc3ccccc3C2)cc1Cl` gave Pf Dd2 inh 20%.
Screening Cc1ccc(C)c(NC(=O)C(C)N(c2ccccc2)S(C)(=O)=O)c1 (stereo not drawn) returned Pf Dd2 inh 33%.
For Cc1ccc(-c2cn3c(n2)sc2cc(C(=O)NCCCc4ccccc4)ccc23)c(C)c1 the results were Pf Dd2 inh 5µM*.
For CC1CCCCN1Cc1c(O)ccc2c(=O)c(-c3ccccc3)coc12 (stereo not drawn) the results were Pf Dd2 inh 10µM*.
Screening Cc1ccc(NC(=O)Cn2c(=O)n(Cc3ccco3)c(=O)c3ccccc32)c(C)c1 returned Pf Dd2 inh -2%.
For O=C(Nc1ccccc1)[C@H]1O[C@H](CCN2CCOCC2)CC[C@@H]1O the results were Pf Dd2 inh -13%[44.1 µM].
Screening COc1cccc(S(=O)(=O)N2CC(F)(F)C[C@H]2c2nnc(C)o2)c1 returned Pf Dd2 inh 47%.
`CCOC(=O)c1c(C)oc2nc(C)nc(NCCc3ccc(OCC)cc3)c12` gave Pf Dd2 inh inactive[5.79 µM].
For CC(C)(C)c1nnc([C@H]2CCN(Cc3cnc4ccccc4c3)C2)o1 the results were Pf Dd2 inh inactive.
`Cc1cnc(=O)[nH]c1SCC(=O)Nc1cc(C(F)(F)F)ccc1Cl` gave Pf Dd2 inh 5%.
For CC(=O)N1CC2(CCCN(Cc3cccc(C(N)=O)c3)C2)Cc2ccccc21 (stereo not drawn) the results were Pf Dd2 inh -4%.
For Cc1ccc(CNC(=O)c2nnn(CC(=O)Nc3cc(C)ccc3C)c2N)cc1 the results were Pf Dd2 inh inactive.
For COc1ccc(-c2cccc3c2CCNC3)cc1OC the results were Pf Dd2 inh 11µM*.
`CC(=O)Nc1ccc(OCC(=O)N2CCC(C)CC2)nc1` gave Pf Dd2 inh 35%.
For COCC(=O)N1CC[C@@H](CC(=O)O)[C@@H](CCN2CCN(c3cccc(C(F)(F)F)c3)CC2)C1 the results were Pf Dd2 inh 10%.
Cc1ccc(C)c(NS(=O)(=O)c2ccc3c4c(cccc24)C(=O)N3)c1 was read as Pf Dd2 inh -18%.
Screening OCc1ccc(CN2C[C@H](O)C[C@H]2c2nc(Cc3ccc(F)cc3Cl)no2)o1 returned Pf Dd2 inh -4%[44.1 µM].
For O=C(c1ccncc1)N1CCc2nc3cc(-c4ccccc4Cl)[nH]n3c(=O)c2C1 the results were Pf Dd2 inh 3%[5.79 µM].
`CCN(C)Cc1nc(C2CCOCC2)nn1CC1COCCO1` (stereo not drawn) gave Pf Dd2 inh -9%.
CC(C)(C)C(Cn1ccnc1)NC(=O)c1cc(COc2ccc3c(c2)CCCC3)on1 (stereo not drawn) was read as Pf Dd2 inh 8.9µM*.
Screening CC(=O)c1cccc(NC(=O)Cn2c(=O)n(-c3ccc(F)cc3)c(=O)c3c2cc(C)n3C)c1 returned Pf Dd2 inh -24%.
For CC(C)C[C@@H]1N[C@H](C(=O)NC2CCCC2)Cc2c[nH]c3cccc1c23 the results were Pf Dd2 inh 13µM*.
`Cc1cnc(=O)[nH]c1SCC(=O)Nc1nc2ccccc2s1` gave Pf Dd2 inh 8%.
Cc1cccc([C@H]2C[C@@H](O)[C@@H](O)[C@@H]2NCC2CCCC2)c1 was read as Pf Dd2 inh -3%[44.1 µM].
For Cc1ccc(C(=O)NC2CCN(c3ccc(F)cc3)C2=O)cc1C (stereo not drawn) the results were Pf Dd2 inh -19%.
C=CCn1cc2c3c(cccc31)[C@H](CC(C)C)N[C@H](C(=O)N1CCOCC1)C2 was read as Pf Dd2 inh inactive.
`CC(C)Cc1ccc(S(=O)(=O)N2CCCC(Cn3cnc4cccnc43)C2)cc1` (stereo not drawn) gave Pf Dd2 inh -10%.
Screening CCCn1c(C)cnc1CC1CCCN(S(=O)(=O)c2cn(C)cn2)C1 (stereo not drawn) returned Pf Dd2 inh -9%.
COC(=O)c1cc2sc(C)cc2n1Cc1cccc(OC)c1 was read as Pf Dd2 inh 10µM*.
`O=[S+]1([O-])NCC2(CCN(Cc3ccc(Cl)cc3)C2)Oc2ccncc21` (stereo not drawn) gave Pf Dd2 inh -9%.
COc1ccc(-c2cc([C@H]3CN4CC[C@H]3C[C@@H]4CNS(=O)(=O)c3ccc(NC(C)=O)cc3)n(C)n2)cc1 was read as Pf Dd2 inh inactive.
For Cc1cc(C)cc(NC(=O)C2CCCN2S(=O)(=O)c2ccc3nc(-c4ccccc4)[nH]c3c2)c1 (stereo not drawn) the results were Pf Dd2 inh inactive.
Screening Cc1cccc(C(=O)N2CC(c3noc(C4CCCN4C)n3)C2)c1 (stereo not drawn) returned Pf Dd2 inh inactive.
Screening Cc1ccnn1CCC(=O)Nc1nn(C)c2cccc(N3CCOCC3)c12 returned Pf Dd2 inh 8%.
Screening O=C1CCN(S(=O)(=O)c2ccccc2)CCCCCCN1 returned Pf Dd2 inh 22%.
For COc1cccc(CCC(=O)N2CCC3(CC2)NC(=O)N(c2ccccc2)N3)c1 the results were Pf Dd2 inh -11%.
`CCC(O)CNc1ccc(-c2nc(COC)no2)cn1` (stereo not drawn) gave Pf Dd2 inh 1%.
For CCOC(=O)C1CCN(C(=O)c2cc3c(n2C)CCN(Cc2ccccc2)C3)CC1 the results were Pf Dd2 inh 1.6µM*.
`O=C(COc1ccccc1)N(Cc1cccnc1)c1nc2ccc(F)cc2s1` gave Pf Dd2 inh 15%.
OC[C@@H]1CN(CC2CC2)C[C@H]1c1nc(-c2ccncc2)no1 was read as Pf Dd2 inh 0%.
COCCNC(=O)N1CCC2(C1)C(=O)N(C)c1ccc(OC)cc12 (stereo not drawn) was read as Pf Dd2 inh 13%.
Screening CCOc1ccc(NC(=O)Cn2cc(C(=O)c3ccc(OC)cc3)c(=O)c3cc4c(cc32)OCO4)cc1 returned Pf Dd2 inh 4%.
Screening O=C(Cn1c2c(c(=O)n1Cc1ccccc1)CCN(Cc1ccccc1)C2)NCc1ccc2c(c1)OCO2 returned Pf Dd2 inh -6%.
CCCNC(=O)N1CCCC(c2nc(C3CCOCC3)no2)C1 (stereo not drawn) was read as Pf Dd2 inh 34%.
